The structures appear in SMILES notation. Values joined by “and” are separate entries in the source; they are usually repeats but may differ in a detail not shown here. Identical values can stand only once. Records with an inconclusive call do not appear. Active and inactive are the calls of the source. The call rests on the fitted dose curve; in most records, active means well fitted curve in the direction sought with a large enough effect in the repeat runs; inconclusive means weak or mixed curves; inactive means no such curve, though single readings can be large; an effect the other way counts as inactive or inconclusive.

Here are results for eight compounds from PubChem BioAssay (Tox21).

Test [1] can be described thus: qHTS RealTime-Glo MT Cell Viability Assay in HEK293 cells - 0 hour (AID 1224880). Further: top concentration of the series differs between compounds; nearly all actives have a fitted effect of over 45% in size. The method in brief: (§1)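 Luminescence, which tracks viable cell number through reduction of the prosubstrate to a NanoLuc substrate, was read over continuous 37 C culture. Cells (600/well) were premixed with reagent and rested 5 h before 23 nL of compound in DMSO was pinned.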
Background: In qHTS, concentration-response curves come from the screen itself.

Test [2] in a line: A CellTox Green Cytotoxicity Assay to monitor cytotoxicity in HEK293 cells - 32 hour (AID 1224881). Further: nearly all actives have a fitted effect of over 40% in size. Further: potency means the concentration at half of the fitted maximal effect. The procedure, abridged: (§2)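 Fluorescence from a DNA-binding dye excluded by viable cells was measured repeatedly in the same HEK293 wells (600 cells/well) during continuous compound exposure at 37 C. Each assay gives one read point: 0, 8, 16, 24, 32 or 40 h.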
The nature of test [3]: A CellTox Green Cytotoxicity Assay to monitor cytotoxicity in HepG2 cells - 0 hour (AID 1224882). Further: nearly all actives have a fitted effect of over 35% in size. The method in brief: (§3)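 Real-time cytotoxicity: fluorescence of a cell-impermeant cyanine dye binding DNA of dead HepG2 cells, measured repeatedly (0–40 h) during compound exposure at 37 C. Cells seeded 600/well with reagent, dosed after 5 h.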
Test [4] is described as follows: A CellTox Green Cytotoxicity Assay to monitor cytotoxicity in HepG2 cells - 32 hour (AID 1224883). Further: nearly all actives have a fitted effect of over 50% in size. Further: potency means the concentration at half of the fitted maximal effect. The procedure, abridged:
as §3

Test [5] in a line: qHTS RealTime-Glo MT Cell Viability Assay in HepG2 cells - 16 hour (AID 1224885). Further: nearly all actives have a fitted effect of over 50% in size. The procedure, abridged:
(§4)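 HepG2 cells were seeded at 600 cells/well together with NanoLuc luciferase and a cell-permeant prosubstrate, preincubated 5 h at 37 C/5% CO2, then pin-dosed with compounds in DMSO. Nonlytic luminescence from viable cells was read at each time point.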

Test [6] can be described thus: qHTS RealTime-Glo MT Cell Viability Assay in HEK293 cells - 24 hour (AID 1224886). Further: top concentration of the series differs between compounds; nearly all actives have a fitted effect of over 50% in size. The method in brief:
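HEK293 cells were seeded at 600 cells/well together with NanoLuc luciferase and cell-permeant prosubstrate, preincubated 5 h at 37 C/5% CO2, then given compound in DMSO by pintool. Luminescence from viable-cell prosubstrate reduction was read repeatedly over 40 h.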

Test [7] can be described thus: qHTS RealTime-Glo MT Cell Viability Assay in HEK293 cells - 8 hour (AID 1224887). Further: top concentration of the series differs between compounds; nearly all actives have a fitted effect of over 50% in size. The procedure, abridged: as §1
Test [8] is described as follows: qHTS RealTime-Glo MT Cell Viability Assay in HepG2 cells - 0 hour (AID 1224889). Further: nearly all actives have a fitted effect of over 50% in size. The procedure, abridged: as §4
The nature of test [9]: A CellTox Green Cytotoxicity Assay to monitor cytotoxicity in HepG2 cells - 8 hour (AID 1224890). Further: nearly all actives have a fitted effect of over 45% in size. The method in brief: as §3
A short description of test [10]: qHTS assay to identify small molecule antagonists of the estrogen receptor alpha (ER-alpha) signaling pathway using the BG1 cell line in the presence of 0.1 nM 17-beta-estradiol - cell viability counter screen (AID 1259241). Further: nearly all actives have a fitted effect of over 40% in size. The procedure, abridged: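 Viability in VM7Luc4E2 cells after 22 hr compound exposure under 0.1 nM 17beta-estradiol stimulation, by CellTiter-Fluor.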

The nature of test [11]: qHTS assay to identify small molecule antagonists of the androgen receptor (AR) signaling pathway using the MDA cell line in the presence of 0.5 nM R1881 - cell viability counter screen (AID 1259242). Further: nearly all actives have a fitted effect of over 45% in size. The procedure, abridged:
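Live-cell protease activity was measured by CellTiter-Fluor fluorescence after 30 min. Before that, MDA-kb2 MMTV-luciferase cells had 16 hr at 37C without CO2, exposed to test compounds and 0.5 nM R1881 final.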

The nature of test [12]: qHTS assay to identify small molecule HDAC inhibitors (AID 1259364). Further: nearly all actives have a fitted effect of over 45% in size. Further: potency means the concentration at half of the fitted maximal effect. The method in brief: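 Luminescence read after 30 min room-temperature HDAC-Glo incubation measures cellular class I/II HDAC activity. Compounds were applied for 2 hr at 37 C to HCT-116 wild-type cells seeded the day before.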
The nature of test [13]: qHTS assay to identify small molecule HDAC inhibitors - cell viability counter screen (AID 1259365). The procedure, abridged: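 Cytotoxicity was gauged in wild-type HCT-116 cells after a brief 2hr treatment with DMSO-dissolved compounds at 37C and 5% CO2, using CellTiter-Glo luminescence developed for 30min at room temperature.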
Test [14] is described as follows: qHTS assay to identify small molecule agonists of the sonic hedgehog signaling (Shh) pathway - cell viability counter screen (AID 1259366). Further: nearly all actives have a fitted effect of over 50% in size. The procedure, abridged: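 Stable Gli1-Luc NIH/3T3 clone, 2,000 cells/well. Compound exposure 24hr at 37C. Read-out: CellTiter-Fluor fluorescence.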
A short description of test [15]: A CellTox Green Cytotoxicity Assay to monitor cytotoxicity in HEK293 cells - 8 hour (AID 1224884). Further: nearly all actives have a fitted effect of over 35% in size. The procedure, abridged:
as §2

Test [16] is described as follows: A CellTox Green Cytotoxicity Assay to monitor cytotoxicity in HEK293 cells - 16 hour (AID 1224888). Further: nearly all actives have a fitted effect of over 35% in size. The procedure, abridged: as §2
The target in test [17] is Androgen receptor (Homo sapiens) (UniProt P10275). In words: qHTS assay to identify small molecule antagonists of the androgen receptor (AR) signaling pathway using the MDA cell line in the presence of 0.5 nM R1881 (AID 1259243). Further: nearly all actives have a fitted effect of over 50% in size. Further: potency means the concentration at half of the fitted maximal effect. The procedure, abridged:
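Luminescent reporter readout (ONE-Glo, 30 min, room temperature) after 16 hr co-treatment of MDA-kb2 cells with test compounds and 0.5 nM R1881 final, at 37C without CO2. The MMTV-driven luciferase responds to both AR and GR.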

For test [18], the target named is Estrogen receptor (Homo sapiens) (UniProt P03372). In words: qHTS assay to identify small molecule antagonists of the estrogen receptor alpha (ER-alpha) signaling pathway using the BG1 cell line in the presence of 0.1 nM 17-beta-estradiol (AID 1259244). Further: nearly all actives have a fitted effect of over 50% in size. The method in brief: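 Luciferase luminescence (ONE-Glo, 30 min at room temperature) was read after 22 hr at 37C exposure to compounds plus 17beta-estradiol at 0.1 nM final. Cells were VM7Luc4E2 with endogenous ER-alpha and an ERE-driven luciferase, pre-cultured 5 days in hormone-depleted medium.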
Chain of Estrogen receptor (Homo sapiens) (P03372 whole entry, looked up): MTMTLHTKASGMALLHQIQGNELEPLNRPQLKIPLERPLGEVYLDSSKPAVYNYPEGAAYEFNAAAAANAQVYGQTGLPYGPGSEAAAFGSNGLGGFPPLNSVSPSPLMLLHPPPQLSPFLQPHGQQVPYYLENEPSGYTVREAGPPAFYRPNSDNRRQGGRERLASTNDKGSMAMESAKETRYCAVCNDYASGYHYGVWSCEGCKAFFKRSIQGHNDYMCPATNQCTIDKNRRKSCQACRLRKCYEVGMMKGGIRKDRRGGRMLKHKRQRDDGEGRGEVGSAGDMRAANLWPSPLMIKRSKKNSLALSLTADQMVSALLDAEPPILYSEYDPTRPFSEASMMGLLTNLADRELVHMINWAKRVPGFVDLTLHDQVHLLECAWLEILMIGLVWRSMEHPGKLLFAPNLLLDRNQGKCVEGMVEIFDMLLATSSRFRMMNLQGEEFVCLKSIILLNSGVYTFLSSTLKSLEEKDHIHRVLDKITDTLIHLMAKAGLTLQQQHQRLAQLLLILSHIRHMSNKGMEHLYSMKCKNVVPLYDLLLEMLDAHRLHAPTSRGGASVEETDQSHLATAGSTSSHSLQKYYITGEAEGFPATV

The nature of test [19]: qHTS assay to identify small molecule antagonists of the sonic hedgehog signaling (Shh) pathway - cell viability counter screen (AID 1259367). Further: nearly all actives have a fitted effect of over 55% in size. The method in brief: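 Fluorescence read-out (CellTiter-Fluor, 1 hr at 37C) taken after 23 hr compound treatment of 3T3 Gli1-Luc cells stimulated with conditioned medium. Cells were seeded at 2,000 per well and pre-incubated 4 hr.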

Chain of Androgen receptor (Homo sapiens) (P10275 whole entry, looked up): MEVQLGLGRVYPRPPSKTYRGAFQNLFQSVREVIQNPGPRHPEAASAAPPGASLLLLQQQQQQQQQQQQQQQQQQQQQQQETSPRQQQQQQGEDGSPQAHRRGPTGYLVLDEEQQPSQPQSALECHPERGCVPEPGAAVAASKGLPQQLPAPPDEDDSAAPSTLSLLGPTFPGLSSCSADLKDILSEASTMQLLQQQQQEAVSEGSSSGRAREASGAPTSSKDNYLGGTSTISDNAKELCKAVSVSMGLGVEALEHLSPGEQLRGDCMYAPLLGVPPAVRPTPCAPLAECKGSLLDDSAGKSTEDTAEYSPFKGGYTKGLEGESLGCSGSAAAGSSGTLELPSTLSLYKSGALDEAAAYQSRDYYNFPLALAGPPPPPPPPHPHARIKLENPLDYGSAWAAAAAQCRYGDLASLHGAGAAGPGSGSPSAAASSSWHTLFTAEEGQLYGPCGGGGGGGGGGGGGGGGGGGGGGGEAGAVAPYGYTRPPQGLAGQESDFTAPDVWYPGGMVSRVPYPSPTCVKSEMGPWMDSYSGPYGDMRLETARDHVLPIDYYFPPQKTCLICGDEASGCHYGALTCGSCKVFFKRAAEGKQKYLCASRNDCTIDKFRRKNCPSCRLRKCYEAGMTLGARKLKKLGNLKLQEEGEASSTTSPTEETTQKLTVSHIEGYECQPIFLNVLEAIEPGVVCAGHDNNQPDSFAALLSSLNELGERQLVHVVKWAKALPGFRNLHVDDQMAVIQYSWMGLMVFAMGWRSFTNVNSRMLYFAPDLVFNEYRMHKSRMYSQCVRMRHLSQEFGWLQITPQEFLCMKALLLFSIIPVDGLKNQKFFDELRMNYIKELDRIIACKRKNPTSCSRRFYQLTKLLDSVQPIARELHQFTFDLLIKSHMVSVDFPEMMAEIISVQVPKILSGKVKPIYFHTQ

Consider `Clc1cnc(Oc2ccc(Oc3ncc(Cl)cc3Cl)cc2)c(Cl)c1`, for which the compound was classed as inactive in test [1], in test [5], in [6], in [7], in test [8] and in [10]. In addition, the outcome in test [11] and in [13] was inactive. Also, the Potency in [2] was 27.5 µM (active). Further, the Potency entry in test [3], in test [4], in [9], in test [12] and in [14] was “inactive” in each case.

As for `CC12CC1(C)C(=O)N(c1cc(Cl)cc(Cl)c1)C2=O` (stereo not given), the result in test [1], in [5], in [6], in test [7], in test [8] and in test [10] was inactive. The outcome in test [11] and in test [13] was inactive. Further, the Potency entry in test [2], in [4], in [15], in test [16], in test [9] and in [12] was “inactive” throughout. Besides, the Potency result in test [14] was “inactive”. Further, the Potency in test [17] is 1.21 µM (active) and 1.37 µM (active).

`CNC(=O)O/N=C(\SC)C(=O)N(C)C`: the compound was called inactive in test [1], in test [5], in [6], in [7], in [8] and in test [10]. Besides, the outcome in test [11] and in test [13] was inactive. For the same compound, the Potency entry in test [2], in test [3], in test [4], in [16], in test [9] and in test [17] was “inactive” in each case. Besides, the Potency entry in test [18], in test [12], in test [14] and in [19] was “inactive” in each case.

Turning to `Cc1ccc(O)c(C)c1`, the result in [1], in [5], in test [6], in test [7], in test [8] and in test [10] was inactive. Also, the outcome in [11] and in test [13] was inactive. The Potency result in test [2], in test [4], in test [15], in test [16], in test [9] and in test [18] was “inactive” each time. Moreover, the Potency entry in test [12] and in test [14] was “inactive” in each case.

Regarding `CNC(=O)O/N=C/C(C)(C)S(C)(=O)=O`, the call in [1], in test [5], in test [6], in test [7], in [8] and in test [10] was inactive. In addition, the outcome in test [11] and in test [13] was inactive. Also, the Potency entry in test [2], in [4], in [15], in [16], in [9] and in test [17] was “inactive” throughout. Also, the Potency result in test [18], in test [12], in [14] and in [19] was “inactive” in each case.

For `CC(C)CCCCCCOC(=O)c1ccccc1C(=O)OCCCCCCC(C)C`, the compound was called inactive in [1], in test [5], in [6], in test [7], in [8] and in test [10]. The result in test [11] and in test [13] was inactive. Moreover, the Potency result in test [2], in test [3], in test [4], in test [16], in [9] and in test [17] was “inactive” throughout. Moreover, the Potency result in test [18], in test [12] and in test [14] was “inactive” throughout.

With `Cc1ccccc1N`, the call in [1], in [5], in [6], in [7], in test [8] and in test [10] was inactive. Moreover, the result in [11] and in test [13] was inactive. Moreover, the Potency result in test [2], in test [3], in test [4], in [16], in test [9] and in test [12] was “inactive” throughout. Besides, the Potency entry in [14] and in test [19] was “inactive” throughout.

With `COC(=O)Nc1cccc(OC(=O)Nc2cccc(C)c2)c1`, the compound was classed as inactive in test [1], in [5], in test [6], in test [7], in [8] and in test [10]. The outcome in test [11] and in [13] was inactive. The Potency result in test [2], in test [3], in test [16], in [9] and in [14] was “inactive” in each case. Also, the Potency in [4] was 49 µM (active); in test [12], 27.3 µM (active) and 30.6 µM (active).
